According to PubChem BioAssay (NCATS):
Records with an inconclusive call do not appear. Calls of active or inactive are those of the source. Unless noted, the call rests on the fitted dose curve.

biological target: Glucocorticoid receptor (Homo sapiens) (UniProt P04150); assay: qHTS assay for small molecule agonists of glucocorticoid receptor signaling (AID 588532; active means well fitted curve in the direction sought with a large enough effect in the signal ratio, with a control signal flat; the % refers to the signal ratio;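 further: 100% = dexamethasone at 0.1 µM and 0% = DMSO only wells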); settings: HeLa MMTV-bla, beta-lactamase ratio, agonist, 18 h; active compounds read high; percent of dexamethasone control, DMSO zero
Sequence (P04150 whole entry, looked up): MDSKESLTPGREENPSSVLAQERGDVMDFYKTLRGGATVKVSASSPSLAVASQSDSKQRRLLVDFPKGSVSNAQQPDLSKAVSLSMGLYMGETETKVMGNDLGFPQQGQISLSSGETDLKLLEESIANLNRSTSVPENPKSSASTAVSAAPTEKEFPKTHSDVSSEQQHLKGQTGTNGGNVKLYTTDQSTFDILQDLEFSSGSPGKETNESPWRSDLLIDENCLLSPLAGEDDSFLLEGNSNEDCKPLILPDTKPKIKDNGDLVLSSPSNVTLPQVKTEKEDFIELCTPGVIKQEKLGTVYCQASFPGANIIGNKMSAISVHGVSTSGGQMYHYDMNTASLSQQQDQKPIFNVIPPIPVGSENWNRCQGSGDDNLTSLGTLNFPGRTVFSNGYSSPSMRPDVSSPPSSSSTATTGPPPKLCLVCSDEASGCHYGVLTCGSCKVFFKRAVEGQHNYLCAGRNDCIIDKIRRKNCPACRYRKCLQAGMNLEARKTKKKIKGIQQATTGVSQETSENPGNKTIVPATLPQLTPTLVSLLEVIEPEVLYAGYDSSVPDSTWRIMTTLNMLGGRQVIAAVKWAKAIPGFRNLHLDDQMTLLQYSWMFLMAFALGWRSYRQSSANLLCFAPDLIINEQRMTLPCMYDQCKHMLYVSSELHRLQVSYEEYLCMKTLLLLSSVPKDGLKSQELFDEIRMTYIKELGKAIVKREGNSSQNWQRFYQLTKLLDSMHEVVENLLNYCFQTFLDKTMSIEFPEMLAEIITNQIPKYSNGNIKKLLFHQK
In short: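 MMTV-bla HeLa beta-lactamase reporter cells in 1% charcoal/dextran FBS medium, compounds up to 92 uM for 18 h at 37 C, CCF4 readout; normalized to 0.1 uM dexamethasone (100%), EC50 and efficacy from Hill fits.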

**Q.** `CCCC(C)(COC(N)=O)COC(N)=O` was tested. Which activation did it give?
**A.** The activation was -13.9% (inactive).

**Q.** Which activation does the source give for `Nc1ccccc1` here?
**A.** Its activation is -2.91% (inactive).

**Q.** `CCOP(=S)(OCC)Oc1ccc2c(C)c(Cl)c(=O)oc2c1` was tested. Which activation did it give?
**A.** Its activation is -1.75% (inactive).

biological target: Peroxisome proliferator-activated receptor delta (Homo sapiens) (UniProt Q03181); assay: qHTS assay for small molecule agonists of peroxisome proliferator-activated receptor delta signaling (AID 588534); settings: HEK293T PPARdelta-UAS-bla, beta-lactamase ratio, 18 h; series mostly up to 76.7 µM;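 further: 0% = DMSO basal wells and 100% = positive control agonist at 10 µM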
Sequence (Q03181 whole entry, looked up): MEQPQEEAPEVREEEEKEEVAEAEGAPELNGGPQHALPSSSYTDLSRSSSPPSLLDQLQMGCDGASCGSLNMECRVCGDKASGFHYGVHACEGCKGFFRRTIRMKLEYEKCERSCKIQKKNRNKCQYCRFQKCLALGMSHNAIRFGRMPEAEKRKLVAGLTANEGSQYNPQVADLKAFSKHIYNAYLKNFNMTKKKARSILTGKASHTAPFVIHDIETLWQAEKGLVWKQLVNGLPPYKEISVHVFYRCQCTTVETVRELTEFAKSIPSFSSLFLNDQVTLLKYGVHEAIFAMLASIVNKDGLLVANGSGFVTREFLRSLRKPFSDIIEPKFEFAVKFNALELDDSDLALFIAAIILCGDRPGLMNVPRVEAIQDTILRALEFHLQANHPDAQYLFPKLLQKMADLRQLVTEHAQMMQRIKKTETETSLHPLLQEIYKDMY
In short: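 Reporter cells were plated and held 5 hrs at 37 C before compounds were added. After 18 hrs at 37 C, CCF4 dye was loaded for 2 hrs at RT and fluorescence measured.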

**Q.** `NC(=O)N1c2ccccc2C=Cc2ccccc21` was tested. Which outcome did it give?
**A.** Its outcome is “inactive”.

**Q.** For `O=C(OOC(=O)c1ccccc1)c1ccccc1`, which outcome is on record?
**A.** Its outcome is “inactive”.

**Q.** How did the outcome turn out when `CC(=O)Nc1ccccc1` was run?
**A.** Its outcome is “inactive”.

**Q.** Which outcome does the source give for `CC(C)(Oc1ccc(Cl)cc1)C(=O)O` here?
**A.** Its outcome is “inactive”.

**Q.** How did the outcome turn out when `COc1cc(OC)c(C(=O)CCCN2CCCC2)c(OC)c1` was run?
**A.** The outcome was “inactive”.

**Q.** For `O=C(O)/C=C\C(=O)O`, which outcome is on record?
**A.** The outcome was “inactive”.

**Q.** With `O=c1[nH]c(=O)n([C@H]2C[C@H](O)[C@@H](CO)O2)cc1Br` as the molecule, how does the outcome read?
**A.** The outcome was “inactive”.

**Q.** For `Cc1cc(=O)[nH]c(=S)[nH]1`, which outcome is on record?
**A.** Its outcome is “inactive”.

**Q.** With `O=C(O)c1cc(O)c(O)c(O)c1` as the molecule, how does the outcome read?
**A.** The outcome was “inactive”.

**Q.** With `Cc1ncc(CO)c(CO)c1O` as the molecule, how does the outcome read?
**A.** Its outcome is “inactive”.

**Q.** For `Cn1c(=O)c2[nH]cnc2n(C)c1=O`, which outcome is on record?
**A.** The outcome was “inactive”.

**Q.** `Nc1nc(Cl)nc2c1ncn2[C@H]1C[C@H](O)[C@@H](CO)O1` was tested. Which outcome did it give?
**A.** The outcome was “inactive”.

**Q.** `O=C(c1ccccc1)c1ccccc1` was tested. Which outcome did it give?
**A.** Its outcome is “inactive”.

**Q.** Which outcome does the source give for `CC12CCC(CC1)C(C)(C)O2` here?
**A.** Its outcome is “inactive”.

**Q.** Which outcome does the source give for `O=C(O)Cc1cccc2ccccc12` here?
**A.** Its outcome is “inactive”.

**Q.** With `O=C(O)CCCCC1CCSS1` (configuration not stated) as the molecule, how does the outcome read?
**A.** Its outcome is “inactive”.

**Q.** How did the outcome turn out when `CCCC(C)(COC(N)=O)COC(N)=O` was run?
**A.** The outcome was “inactive”.

**Q.** How did the outcome turn out when `CCCCOC(=O)CC(CC(=O)OCCCC)(OC(C)=O)C(=O)OCCCC` was run?
**A.** Its outcome is “inactive”.

**Q.** `O=C(O)c1cc(=O)[nH]c(=O)[nH]1` was tested. Which outcome did it give?
**A.** The outcome was “inactive”.

**Q.** For `O=C1c2c(O)cccc2Cc2cccc(O)c21`, which outcome is on record?
**A.** Its outcome is “inactive”.

**Q.** Which outcome does the source give for `Nc1ccc(S(N)(=O)=O)cc1` here?
**A.** Its outcome is “inactive”.

**Q.** Which outcome does the source give for `NC(=O)c1cnccn1` here?
**A.** The outcome was “inactive”.

**Q.** How did the outcome turn out when `CCCCOC(=O)c1ccc(O)cc1` was run?
**A.** The outcome was “inactive”.

**Q.** For `COc1ccc2[nH]cc(CCNC(C)=O)c2c1`, which outcome is on record?
**A.** The outcome was “inactive”.

**Q.** `CO/N=C(/C(=O)N[C@@H]1C(=O)N2C(C(=O)O)=C(COC(N)=O)CS[C@H]12)c1ccco1` was tested. Which outcome did it give?
**A.** The outcome was “inactive”.

**Q.** With `Nc1ccccc1` as the molecule, how does the outcome read?
**A.** The outcome was “inactive”.

**Q.** Which outcome does the source give for `CCOP(=S)(OCC)Oc1ccc2c(C)c(Cl)c(=O)oc2c1` here?
**A.** Its outcome is “inactive”.

**Q.** Which outcome does the source give for `Nc1ccc(S(=O)(=O)c2ccc(N)cc2)cc1` here?
**A.** Its outcome is “inactive”.

**Q.** For `COC(=O)c1ccc(O)cc1`, which outcome is on record?
**A.** Its outcome is “inactive”.

**Q.** How did the outcome turn out when `Cc1cc(C)nc(NS(=O)(=O)c2ccc(N)cc2)n1` was run?
**A.** Its outcome is “inactive”.

**Q.** How did the outcome turn out when `CC(=O)NS(=O)(=O)c1ccc(N)cc1` was run?
**A.** Its outcome is “inactive”.

**Q.** How did the outcome turn out when `O=C(N[C@H](CO)[C@H](O)c1ccc([N+](=O)[O-])cc1)C(Cl)Cl` was run?
**A.** The outcome was “inactive”.

**Q.** With `O=c1[nH]cnc2[nH]ncc12` as the molecule, how does the outcome read?
**A.** The outcome was “inactive”.

**Q.** `NNC(=O)c1ccncc1` was tested. Which outcome did it give?
**A.** Its outcome is “inactive”.
